Source: PubChem BioAssay (NCI)
About 83,000 compounds went through this panel and 20% of them were active in at least one assay; those are over-represented in the sample as a whole.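 Percent growth is the endpoint: 0 to 100 indicates growth inhibition (40 means 60% inhibition), 0 means no net growth, and negative values indicate cell death.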 Unmarked numbers belong to inactive results. The source made the active and inactive calls. Rule for the calls: active = growth percent below 10; inactive = the rest.

Experiments:
Test in all cases: NCI-60 one-dose screen, 48 h (100 = growth as untreated, 0 = no growth, -100 = all killed)
Details in all cases: 10 µM unless noted
NCI-H23 lung = system: NCI-H23 lung
NCI-H226 lung = system: NCI-H226 lung
NCI-H322M lung = system: NCI-H322M lung
HOP-62 NSCLC = system: HOP-62 NSCLC
NCI-H460 lung = system: NCI-H460 lung
HOP-92 NSCLC = system: HOP-92 NSCLC
NCI-H522 lung = system: NCI-H522 lung
A549/ATCC NSCLC = system: A549/ATCC NSCLC
786-0 renal = system: 786-0 renal
COLO 205 colon = system: COLO 205 colon
DU-145 prostate = system: DU-145 prostate
K-562 leukemia = system: K-562 leukemia
MALME-3M melanoma = system: MALME-3M melanoma
MDA-MB-231 breast = system: MDA-MB-231 breast
RXF 393 renal = system: RXF 393 renal
SF-268 CNS = system: SF-268 CNS
SF-295 CNS = system: SF-295 CNS
SF-539 CNS = system: SF-539 CNS
UACC-257 melanoma = system: UACC-257 melanoma
M14 melanoma = system: M14 melanoma

SMILES	growth (NCI-H23 lung)	growth (NCI-H226 lung)	growth (NCI-H322M lung) [%]	growth (HOP-62 NSCLC)	growth (NCI-H460 lung)	growth (HOP-92 NSCLC)	growth (NCI-H522 lung)	growth (A549/ATCC NSCLC)	growth (786-0 renal) [%]	growth (COLO 205 colon)	growth (DU-145 prostate)	growth (K-562 leukemia)	growth (MALME-3M melanoma)	growth (MDA-MB-231 breast)	growth (RXF 393 renal)	growth (SF-268 CNS)	growth (SF-295 CNS)	growth (SF-539 CNS)	growth (UACC-257 melanoma)	growth (M14 melanoma)
CC(C)NC(=O)c1cc(-c2ccc(NC(=O)Nc3ccc(F)c(C(F)(F)F)c3)cc2)nc2cccnc12	93.2%	94.8%	107	80.8%	86.4%	90.1%	87.4%	86.8%	88.3	114%	100%	84.2%	123%	92.3%	81.9%	92%	86.2%	90.3%	101%	92.3%
NS(=O)(=O)c1ccc(CCn2c(-c3ccc(C(=O)O)cc3)nc(-c3ccccc3)c2-c2ccccc2)cc1	98.4%	98.3%	97	104%	107%	94.6%	96.8%	105%	103	112%	102%	96.8%	97.9%	92.6%	104%	93.8%	101%	99.1%	105%	105%
CCc1cc(OC(=O)N2CCN(CCC(C)(COC(C)(C)C)COC(C)(C)C)CC2)ccc1Nc1cc(-c2ccc(-n3cccn3)cc2)[nH]n1	83.9%	67.1%	101	91.7%	74.4%	73.1%	80.7%	81.1%	85.8	80.8%	84%	52.1%	89.7%	83.5%	41%	73.8%	85.1%	88.8%	92.9%	97.6%
COC(=O)N1CCN(CCNCc2ccc(NC(=O)c3ccc(C)c(C#Cc4cnc5cccnn45)c3)cc2C(F)(F)F)CC1	36.2%	31.1%	75.3	24.9%	22.2%	12.2%	30.2%	27.9%	38.2	2.48% (active)	44.9%	5.18% (active)	-49.1% (active)	-9.19% (active)	-47.2% (active)	28.2%	-25.1% (active)	-15.9% (active)	-10.6% (active)	8.75% (active)
COc1ccc(/C=N/NC(=O)CSc2nc(-c3cnccn3)cc(-c3cccs3)c2C#N)cc1OC	66.6%	47%	91.9	77.1%	56.2%	37.8%	76.5%	74.8%	53.1	107%	100%	95.5%	69.1%	50.1%	-12.9% (active)	70.5%	83.1%	36.7%	91.7%	77.5%
CC(C)(C)OC(=O)Nc1ccc(-c2cccc(Oc3ccc4nnc(Cl)n4n3)c2)cc1	69.7%	66.4%	101	104%	82.4%	42.3%	64.9%	85.6%	81.9	88.5%	82.7%	31.2%	106%	83.8%	89.8%	104%	84.1%	92.7%	87.1%	65.9%
O=C(CSc1nc2ccccc2c(=O)n1CCc1ccccc1)Nc1ccc(S(=O)(=O)Nc2ccc(Cl)nn2)cc1	89.9%	88.1%	92.8	95.8%	101%	79.7%	87.1%	91.9%	102	101%	105%	87.2%	96.5%	94.7%	86.5%	96.7%	95.3%	92.3%	99.3%	96.2%
Cc1ccc([C@H]2c3[nH]c4ccccc4c3C[C@H]3C(=O)N(CCCCCCC(=O)NO)CC(=O)N23)s1	77.6%	94%	67.4	68%	57.3%	51.2%	41.1%	85.5%	89.3	67.9%	71.5%	35.8%	22.9%	72.2%	59.7%	88.5%	78.1%	58%	53.5%	63.5%
COc1ccc(/C=N/NC(=O)c2c(N)nn(C)c2Nc2ccccc2)cc1Oc1ccccc1	90.4%	91.9%	89.4	96.5%	102%	51.3%	93.8%	89.1%	101	117%	101%	88%	91.1%	94.9%	87.1%	94%	90.4%	95.7%	96.9%	101%
CNC(=O)Nc1ccc(Nc2cc(-c3ccc(-n4cccn4)cc3)[nH]n2)c(C)c1	102%	104%	101	106%	97.3%	173%	96.1%	102%	111	124%	105%	95.5%	125%	123%	141%	103%	109%	98.7%	115%	126%
COc1ccc(OC)c(NC(=O)CCCCCCNC(=O)C(O)(O)C(F)(F)F)c1	48.6%	78.7%	61	36.8%	39%	28.8%	-0.794% (active)	47.7%	50	10.5%	34.9%	19.4%	24.9%	61.6%	1.79% (active)	55%	20.6%	46%	41.2%	46.8%
COc1ccc2c(c1)c(-c1nc(N)nnc1-c1c[nH]c3ccccc13)cn2C	47.7%	37.6%	57.3	44.8%	14.2%	54%	29.9%	48.4%	54.5	29.3%	59.6%	16.3%	37.2%	46.2%	39.5%	45.6%	23.7%	25.2%	67.4%	29.8%
O=C(CCCCCCNC(=O)C(O)(O)C(F)(F)F)Nc1ncc(-c2ccc(Br)cc2)s1	-16% (active)	4.5% (active)	12.2	-6.49% (active)	0.631% (active)	-23.3% (active)	-44.9% (active)	-15.2% (active)	14.9	-55.9% (active)	3.81% (active)	11.8%	19.9%	19.7%	-52.8% (active)	1.89% (active)	-29.3% (active)	12.1%	9.48% (active)	8.94% (active)
O=C(NNc1nc2cc(F)cc(F)c2n2cccc12)c1cccnn1	21.7%	-3.91% (active)	28.4	28.2%	6.92% (active)	75.4%	0.0735% (active)	17.5%	14.3	16.3%	20.8%	12.8%	21.4%	30.2%	22.3%	12%	9.98% (active)	3.8% (active)	3.33% (active)	7.06% (active)
